Measured values reported in PubChem BioAssay (Tox21).
Records with an inconclusive call do not appear. Activity calls are given as the source filed them. Unless noted, calls follow the shape of the dose curve; as a rule, active = well fitted curve in the direction sought with a large enough effect in the repeat runs; inconclusive = weak or mixed curves; inactive = no such curve, though single readings can be large; an effect the other way counts as inactive or inconclusive.

Key:
[1] = qHTS assay to test for compound auto fluorescence at 535 nm (green) in HEK293 cells (AID 720680)
[2] = qHTS assay to test for compound auto fluorescence at 460 nm (blue) in HEK293 cell free culture (AID 720681)
In short: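 Compounds were added to cell-free DMEM with 10% FBS and fluorescence read directly. The blue channel used 405 nm excitation and 460 nm emission, with triamterene as the reference fluorophore.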

[3] = qHTS assay to test for compound auto fluorescence at 535 nm (green) in HEK293 cell free culture (AID 720682)
In short: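 Green-label autofluorescence (485 nm excitation, 535 nm emission) measured on compound added to cell-free culture medium (DMEM, 10% FBS). Output is expressed relative to fluorescein.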

[4] = qHTS assay to test for compound auto fluorescence at 590 nm (red) in HEK293 cell free culture (AID 720683)
In short: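 Cell-free wells of DMEM with 10% FBS received compound, and intrinsic fluorescence was read at excitation/emission 540/590 nm. Values expressed as equivalence to Rose Bengal sodium.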

[5] = qHTS assay to test for compound auto fluorescence at 460 nm (blue) in HepG2 cell free culture (AID 720685)
In short: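 Cell-free plates of MEM plus 10% FBS received 23 nL compound or DMSO vehicle; blue-channel (405/460 nm) intensity scored against triamterene as reference fluorophore.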

[6] = qHTS assay to test for compound auto fluorescence at 535 nm (green) in HepG2 cell free culture (AID 720686)
[7] = qHTS assay to test for compound auto fluorescence at 460 nm (blue) in HepG2 cells (AID 720687)
In short: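 HepG2 cells in MEM with 10% FBS, attached overnight at 37 C, were exposed to compound or DMSO for 1 hr at 37 C, 5% CO2. Blue fluorescence was read at 405/460 nm, with triamterene as reference fluorophore.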

[8] = molecular target: Glucocorticoid receptor (Homo sapiens) (UniProt P04150); assay: qHTS assay to identify small molecule agonists of the glucocorticoid receptor (GR) signaling pathway (AID 720691; active = well fitted activation curve with a large enough effect in the signal ratio in the repeat runs, not every such curve was filed as active; the % refers to the signal ratio)
In short: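 Compounds in DMSO, alongside positive controls, were added to GR-bla HeLa reporter cells and incubated 18 h at 37 C; GRE-driven beta-lactamase was detected by fluorescence after 2 h with FRET substrate at room temperature.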

[9] = qHTS assay for identifying genotoxic compounds that show differential cytotoxicity against isogenic chicken DT40 cell lines with known DNA damage response pathways - wild type cell line (AID 743012); also: nearly all actives have a fitted effect of over 60% in size; also: potency is read from the fitted curve at half-maximal effect
In short: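 Viability of DNA repair-proficient chicken DT40 cells was assessed by CellTiter-Glo luminescence following 40 h compound exposure at 37 C/5% CO2.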

[10] = qHTS assay for identifying genotoxic compounds that show differential cytotoxicity against isogenic chicken DT40 cell lines with known DNA damage response pathways - Rev3 mutant cell line (AID 743014); also: nearly all actives have a fitted effect of over 55% in size; also: potency is read from the fitted curve at half-maximal effect
[11] = qHTS assay for identifying genotoxic compounds that show differential cytotoxicity against isogenic chicken DT40 cell lines with known DNA damage response pathways - Rad54/Ku70 mutant cell line (AID 743015); also: nearly all actives have a fitted effect of over 60% in size; also: potency is read from the fitted curve at half-maximal effect
[12] = qHTS assay to identify small molecule antagonists of the androgen receptor (AR) signaling pathway - cell viability counter screen (AID 743033; also: nearly all actives have a fitted effect of over 45% in size; also: potency is read from the fitted curve at half-maximal effect)
[13] = qHTS assay to identify small molecule antagonists of the androgen receptor (AR) signaling pathway using the MDA cell line - cell viability counter screen (AID 743041; also: nearly all actives have a fitted effect of over 45% in size; also: potency is read from the fitted curve at half-maximal effect)
In short: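 Cytotoxicity counter screen: MDA-kb2 AR-luc cells, compound + R1881, 16 h, 37C, 0% CO2; CellTiter-Fluor added at 15.5 h, fluorescence read after 30 min.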

[14] = qHTS assay to test for compound auto fluorescence at 590 nm (red) in HepG2 cell free culture (AID 720684)
In short: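 Rose Bengal sodium served as the reference for red signal. Test compounds were dispensed into serum-containing MEM (10% FBS) without cells, and plates were read at 540/590 nm.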

[15] = qHTS assay to identify small molecule antagonists of the glucocorticoid receptor (GR) signaling pathway - cell viability counter screen (AID 720693); also: nearly all actives have a fitted effect of over 55% in size
[16] = molecular target: Glucocorticoid receptor (Homo sapiens) (UniProt P04150); assay: qHTS assay to identify small molecule antagonists of the glucocorticoid receptor (GR) signaling pathway (AID 720692; active = well fitted inhibition curve with a large enough effect in the signal ratio in the repeat runs, not every such curve was filed as active; the % refers to the signal ratio)
In short: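 In a 1536-well cell format, compounds were added 4 h after seeding GR-bla HeLa cells, together with dexamethasone at 5 nM final; reporter activity was measured by FRET-substrate fluorescence following 18 h at 37 C.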

[17] = molecular target: Androgen receptor (Homo sapiens) (UniProt P10275); assay: qHTS assay to identify small molecule antagonists of the androgen receptor (AR) signaling pathway (AID 743035; active = well fitted inhibition curve with a large enough effect in the signal ratio in the repeat runs, not every such curve was filed as active; the % refers to the signal ratio; also: potency is read from the fitted curve at half-maximal effect)
In short: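 Reporter HEK293 cells were exposed to compounds and R1881 overnight (16 h, 37C); beta-lactamase activity was then quantified by FRET fluorescence.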

[18] = molecular target: Androgen receptor (Homo sapiens) (UniProt P10275); assay: qHTS assay to identify small molecule agonists of the androgen receptor (AR) signaling pathway (AID 743036; active = well fitted activation curve with a large enough effect in the signal ratio in the repeat runs, with a control signal flat, not every such curve was filed as active; the % refers to the signal ratio)
In short: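 AR-UAS-bla HEK293 cells, plated 4 h before dosing, were treated with compound for 16 h at 37C. beta-Lactamase reporter read after 2 h with LiveBLAzer B/G FRET substrate at room temperature.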

[19] = molecular target: Androgen receptor (Homo sapiens) (UniProt P10275); assay: qHTS assay to identify small molecule agonists of the androgen receptor (AR) signaling pathway using the MDA cell line (AID 743040; also: nearly all actives have a fitted effect of over 20% in size)
In short: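 Luciferase read-out, ONE-Glo, 30 min RT. Cells: MDA-kb2 AR-luc, MMTV promoter with AR and GR response elements. Compound exposure 16 h, 37C, 0% CO2, after 5 h pre-incubation. qHTS agonist mode.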

[20] = molecular target: Androgen receptor (Homo sapiens) (UniProt P10275); assay: qHTS assay to identify small molecule antagonists of the androgen receptor (AR) signaling pathway using the MDA cell line (AID 743042; also: nearly all actives have a fitted effect of over 55% in size; also: potency is read from the fitted curve at half-maximal effect)
In short: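 MDA-kb2 breast carcinoma cells carrying MMTV-luciferase (AR/GR responsive) were co-treated with compounds and the agonist R1881 for 16 h at 37C. Inhibition read as ONE-Glo luminescence; CellTiter-Fluor fluorescence measured in parallel for cytotoxicity.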
% is scaled to controls: 0 for no effect and ±100 for the full control effect.

Chain of Androgen receptor (Homo sapiens) (P10275 whole entry, looked up): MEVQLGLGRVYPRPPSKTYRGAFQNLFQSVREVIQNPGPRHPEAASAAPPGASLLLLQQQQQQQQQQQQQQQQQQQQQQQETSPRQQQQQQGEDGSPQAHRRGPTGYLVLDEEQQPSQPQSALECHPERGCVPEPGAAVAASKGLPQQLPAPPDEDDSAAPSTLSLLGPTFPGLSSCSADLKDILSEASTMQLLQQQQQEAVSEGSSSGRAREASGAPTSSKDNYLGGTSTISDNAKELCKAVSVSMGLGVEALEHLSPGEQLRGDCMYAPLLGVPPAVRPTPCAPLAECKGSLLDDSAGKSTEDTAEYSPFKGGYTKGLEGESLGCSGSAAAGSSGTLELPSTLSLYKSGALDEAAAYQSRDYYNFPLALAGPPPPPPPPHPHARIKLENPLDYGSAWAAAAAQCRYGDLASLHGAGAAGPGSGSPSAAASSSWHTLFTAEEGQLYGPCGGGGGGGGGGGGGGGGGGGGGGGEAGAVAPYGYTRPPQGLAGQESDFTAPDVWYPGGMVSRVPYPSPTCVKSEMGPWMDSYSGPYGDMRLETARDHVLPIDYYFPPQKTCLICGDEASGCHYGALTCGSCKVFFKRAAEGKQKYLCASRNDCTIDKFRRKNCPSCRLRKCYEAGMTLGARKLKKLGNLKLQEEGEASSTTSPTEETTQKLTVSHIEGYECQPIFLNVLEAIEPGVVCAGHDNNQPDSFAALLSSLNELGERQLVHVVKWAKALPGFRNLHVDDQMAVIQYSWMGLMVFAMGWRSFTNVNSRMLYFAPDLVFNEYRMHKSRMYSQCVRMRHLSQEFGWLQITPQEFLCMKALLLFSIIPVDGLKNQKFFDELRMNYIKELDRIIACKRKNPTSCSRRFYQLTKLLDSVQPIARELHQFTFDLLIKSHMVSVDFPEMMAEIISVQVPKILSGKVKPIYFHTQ
Chain of Glucocorticoid receptor (Homo sapiens) (P04150 whole entry, looked up): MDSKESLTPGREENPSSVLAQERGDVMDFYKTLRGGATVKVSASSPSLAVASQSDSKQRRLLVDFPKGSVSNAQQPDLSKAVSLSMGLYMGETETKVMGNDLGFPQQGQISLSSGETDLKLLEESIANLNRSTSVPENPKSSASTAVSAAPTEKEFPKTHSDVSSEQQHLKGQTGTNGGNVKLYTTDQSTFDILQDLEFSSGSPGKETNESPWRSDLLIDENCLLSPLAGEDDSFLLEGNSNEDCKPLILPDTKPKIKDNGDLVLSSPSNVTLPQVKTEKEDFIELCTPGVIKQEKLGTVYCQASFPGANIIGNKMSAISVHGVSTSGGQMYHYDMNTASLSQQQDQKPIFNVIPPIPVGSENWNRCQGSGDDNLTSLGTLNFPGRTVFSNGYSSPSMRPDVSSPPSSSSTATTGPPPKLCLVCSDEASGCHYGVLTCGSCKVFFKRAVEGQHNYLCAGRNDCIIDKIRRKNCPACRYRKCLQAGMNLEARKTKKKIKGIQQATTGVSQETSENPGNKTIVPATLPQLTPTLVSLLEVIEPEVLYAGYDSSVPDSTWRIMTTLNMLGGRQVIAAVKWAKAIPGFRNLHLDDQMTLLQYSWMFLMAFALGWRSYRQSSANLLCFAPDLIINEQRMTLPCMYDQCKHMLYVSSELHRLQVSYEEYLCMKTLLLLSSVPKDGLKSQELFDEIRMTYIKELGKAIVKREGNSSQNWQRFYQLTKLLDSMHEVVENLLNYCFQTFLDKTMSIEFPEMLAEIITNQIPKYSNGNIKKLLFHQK

CC(C)COCC(CN(Cc1ccccc1)c1ccccc1)N1CCCC1 (configuration not stated)
inactive: outcome [1] | Potency [2] | outcome [3] | outcome [4] | Potency [5] | outcome [6] | Potency [7] | Potency [8] | Potency [12] | Potency [13]
active: Potency [9] 5.31 µM | Potency [10] 8.41 µM | Potency [11] 7.5 µM

Oc1c(I)cc(I)c2cccnc12
inactive: outcome [1] | Potency [2] | outcome [3] | outcome [4] | outcome [14] | Potency [5] | outcome [6] | Potency [15] | Potency [12] | Potency [13]
active: Potency [11] 13.3 µM

CC(=O)N/N=C/c1ccc([N+](=O)[O-])o1
inactive: outcome [1] | Potency [2] | outcome [3] | outcome [4] | outcome [14] | Potency [5] | outcome [6] | Potency [8] | Potency [12] | Potency [13]
active: Potency [9] 11.9 µM | Potency [10] 10.6 µM | Potency [11] 18.8 µM

O=C1C(=O)c2ccccc2C(O)=C1C1CCC(c2ccc(Cl)cc2)CC1 (configuration not stated)
active: Potency [9] 5.07 µM
inactive: fluorescence, % of fluorescein [1] -0.014% [at 18.6 µM] | fluorescence, % of fluorescent control [2] -0.0599% [at 18.6 µM] | activity change [3] -0.0167% [at 18.6 µM] | fluorescence, % of fluorescent control [4] 0.0147% [at 18.6 µM] | fluorescence, % of fluorescent control [5] 0.0263% [at 18.6 µM] | fluorescence, % of fluorescein control [6] 0.136% [at 18.6 µM] | fluorescence, % of fluorescent control [7] 0.0025% [at 18.6 µM] | Potency [15] | Potency [10] | Potency [12] | Potency [13]

CC(=O)Nc1cc(S(=O)(=O)O)cc2cc(S(=O)(=O)O)c(N=Nc3ccccc3)c(O)c12
inactive: outcome [1] | Potency [2] | outcome [3] | outcome [4] | outcome [14] | Potency [5] | outcome [6] | Potency [15] | Potency [9] | Potency [11] | Potency [12] | Potency [13]

C(=C\c1ccccc1)/c1ccccc1
inactive: outcome [1] | Potency [2] | outcome [3] | outcome [4] | Potency [5] | outcome [6] | Potency [7] | Potency [15] | Potency [10] | Potency [11] | Potency [12] | Potency [13]

Cc1ccccc1N=C(N)Nc1ccccc1C
active: Potency [10] 30.1 µM
inactive: outcome [1] | Potency [2] | outcome [3] | outcome [4] | Potency [5] | outcome [6] | Potency [7] | Potency [8] | Potency [15] | Potency [12] | Potency [13]

C[C@@]12CCC[C@H]1[C@@H]1CC[C@H]3C[C@@H](O)CC[C@]3(C)[C@H]1CC2
inactive: outcome [1] | Potency [2] | outcome [3] | outcome [4] | Potency [5] | outcome [6] | Potency [7] | Potency [8] | Potency [16] | Potency [15] | Potency [9] | Potency [10] | Potency [11] | Potency [12] | Potency [13]

O=C(/C=C/c1ccc(O)c(O)c1)O[C@@H]1C[C@@](OC(=O)/C=C/c2ccc(O)c(O)c2)(C(=O)O)C[C@@H](O)[C@@H]1O
inactive: outcome [1] | Potency [2] | outcome [3] | outcome [4] | outcome [14] | Potency [5] | outcome [6] | Potency [8] | Potency [15] | Potency [12] | Potency [13]

CC(=O)OCCN(CCOC(C)=O)c1ccc(N=Nc2ccc([N+](=O)[O-])cc2C#N)cc1
inactive: outcome [1] | Potency [2] | outcome [3] | outcome [4] | Potency [5] | outcome [6] | Potency [7] | Potency [8] | Potency [15] | Potency [12] | Potency [13]
active: Potency [9] 61.1 µM | Potency [10] 30.6 µM | Potency [11] 30.6 µM

O=C(Cn1ccnc1[N+](=O)[O-])NCCO
inactive: outcome [1] | Potency [2] | outcome [3] | outcome [4] | Potency [5] | outcome [6] | Potency [7] | Potency [9] | Potency [11] | Potency [12] | Potency [17] | outcome [18] | outcome [19] | Potency [13] | Potency [20]

Cc1ccc(OC(=O)c2ccccc2O)cc1
inactive: outcome [1] | Potency [2] | outcome [3] | outcome [4] | Potency [5] | outcome [6] | Potency [7] | Potency [8] | Potency [15] | Potency [9] | Potency [10] | Potency [11] | Potency [12] | Potency [13]

Nc1nnc(-c2ccc([N+](=O)[O-])o2)o1
inactive: outcome [1] | Potency [2] | outcome [3] | outcome [14] | Potency [5] | outcome [6] | Potency [7] | Potency [8] | Potency [15]
active: Potency [9] 24.3 µM | Potency [10] 19.3 µM | Potency [11] 19.3 µM | Potency [13] 61.1 µM

O[C@@H]1CO[C@H]2[C@@H]1OC[C@@H]2O
inactive: outcome [1] | Potency [2] | outcome [3] | outcome [14] | Potency [5] | outcome [6] | Potency [7] | Potency [8] | Potency [16] | Potency [15] | Potency [9] | Potency [10] | Potency [11] | Potency [12] | Potency [13]

Cc1cccc(N(C)C(=S)Oc2ccc3c(c2)CCC3)c1
inactive: outcome [1] | Potency [2] | outcome [3] | outcome [14] | Potency [5] | outcome [6] | Potency [7] | Potency [8] | Potency [15]

Oc1ccc(Cl)c2cccnc12
inactive: outcome [1] | Potency [2] | outcome [3] | outcome [14] | Potency [5] | outcome [6] | Potency [7] | Potency [8] | outcome [18] | outcome [19]
active: Potency [9] 2.98 µM | Potency [10] 4.22 µM | Potency [11] 6.68 µM | Potency [12] 13.4 µM | Potency [17] 19 µM | Potency [20] 9.44 µM
